The values that follow come from PubChem BioAssay (Tox21).

“And” between values parts separate entries of the source, which are not always exact repeats. Equal entries are not always repeated. Records with an inconclusive call do not appear. More than one record can exist for a structure, and the calls need not agree. The source made the active and inactive calls. Unless noted, calls follow the shape of the dose curve; as a rule, active = well fitted curve in the direction sought with a large enough effect in the repeat runs; inconclusive = weak or mixed curves; inactive = no such curve, though single readings can be large; an effect the other way counts as inactive or inconclusive.

Assay [1] addresses Estrogen receptor beta (Homo sapiens) (UniProt Q92731). Kind of assay: qHTS assay to identify small molecule agonists of the estrogen receptor beta (ER-beta) signaling pathway (AID 1259377; active = well fitted activation curve with a large enough effect in the signal ratio in the repeat runs, not every such curve was filed as active; the % refers to the signal ratio). The gist of the method: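 ER-beta-UAS-bla HEK293T cells in medium with 2% charcoal-stripped FBS were exposed to compounds for 16 h at 37C. Beta-lactamase reporter activity was read as fluorescence after 2 h with LiveBLAzer B/G FRET substrate at room temperature.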

Assay [2] shares this target. Description: qHTS assay to identify small molecule antagonists of the estrogen receptor beta (ER-beta) signaling pathway (AID 1259378; active = well fitted inhibition curve with a large enough effect in the signal ratio in the repeat runs, not every such curve was filed as active; the % refers to the signal ratio; also: potency is read from the fitted curve at half-maximal effect). Summed up:
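ER-beta-UAS-bla HEK293T cells in 2% charcoal-stripped FBS medium treated with compound plus 1nM final 17-beta-estradiol for 16 hr at 37C. Beta-lactamase reporter read by FRET substrate fluorescence after 2 hours at room temperature.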
In general terms: Quantitative high-throughput screening tests each substance at several concentrations.

Assay [3] is described as follows: qHTS assay to identify small molecule agonists of the androgen receptor (AR) signaling pathway in the presence of an antagonist - cell viability counter screen (AID 1259379). Also: nearly all actives have a fitted effect of over 25% in size. Also: potency is read from the fitted curve at half-maximal effect. The gist of the method:
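Counter screen for cell viability run in parallel with the AR agonist-mode luciferase assay. MDA-kb2 cells were co-treated with nilutamide (3.0uM final) and compounds, then incubated 16 hr at 37C, and CellTiter-Fluor fluorescence was measured.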

Assay [4] is described as follows: qHTS assay to identify small molecule agonists of the estrogen receptor beta (ER-beta) signaling pathway - cell viability counter screen (AID 1259380). Also: nearly all actives have a fitted effect of over 30% in size. Also: potency is read from the fitted curve at half-maximal effect. Summed up:
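In this qHTS counter screen, HEK293T cells carrying an ER-beta/UAS beta-lactamase reporter, grown in 2% charcoal-stripped FBS, received compound for 16 hr; ATP-based CellTiter-Glo luminescence was then read after 30 min at room temperature.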

Assay [5] is described as follows: qHTS assay to identify small molecule antagonists of the estrogen receptor beta (ER-beta) signaling pathway - cell viability counter screen (AID 1259382). Also: series mostly up to about 92 µM; nearly all actives have a fitted effect of over 55% in size. The gist of the method: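 HEK293T ER-beta-UAS-bla, 2% charcoal-stripped FBS; compounds + 1nM E2 16 hr 37C; CellTiter-Glo luminescence, 30 min RT.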
Assay [6] can be described thus: qHTS assay to identify small molecule agonists or antagonists of the thyroid stimulating hormone receptor (TSHR) signaling pathway - wild type cell line counter screen (AID 1259384; calls by dose curve). Summed up: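 Wild-type Hek293 cells, 800/well, 18 h at 37C, then compound with Ro20-1724 for 30 min RT. cAMP by HTRF (cAMP-d2/anti-cAMP cryptate), 1 h RT, fluorescence read. 15 concentrations, triplicates.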

Assay [7] can be described thus: qHTS assay to identify small molecule agonists of the estrogen receptor alpha (ER-alpha) signaling pathway in the presence of an antagonist - cell viability counter screen (AID 1259386).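 Also: cells exposed to compounds for 22 h at 37 °C before the viability read; nearly all actives have a fitted effect of over 30% in size.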 Also: potency is read from the fitted curve at half-maximal effect. The gist of the method: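 Steps: 5-day stripped-FBS culture; seed and incubate 24hr; add ICI-182,780 (10.0nM final); pin 15-point compound titration; incubate 22hr at 37C; add CellTiter-Fluor at 21hr; read fluorescence.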

Assay [8] has as its target Progesterone receptor (Homo sapiens) (UniProt P06401). Description: qHTS assay to identify small molecule antagonists of the progesterone receptor (PR) signaling pathway (AID 1346795; active = well fitted inhibition curve with a large enough effect in the signal ratio in the repeat runs, not every such curve was filed as active; the % refers to the signal ratio; also: potency is read from the fitted curve at half-maximal effect). Summed up:
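PR-UAS-bla HEK293T cells with beta-lactamase reporter under UAS control, in 2% charcoal-stripped FBS, treated with compounds plus 1 nM promegestone (R5020, final) for 16 hr at 37C. Read-out: FRET beta-lactamase substrate fluorescence after 2 hr at room temperature.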

Assay [9] can be described thus: qHTS assay to identify small molecule antagonists of the TGF-beta/Smad signaling pathway - cell viability counter screen (AID 1346824). Also: nearly all actives have a fitted effect of over 50% in size. Summed up: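 SBE-bla HEK 293T cells, incubated overnight, then compound plus 0.25 ng/mL TGF-beta1 (stock added) for 5 hr at 37 C. Viability was read in the same wells by CellTiter-Glo luminescence after 30 min at room temperature.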

Assay [10] can be described thus: qHTS assay to identify small molecule agonists of the TGF-beta/Smad signaling pathway - cell viability counter screen (AID 1346829). Also: top concentration of the series differs between compounds; nearly all actives have a fitted effect of over 45% in size. The gist of the method: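 Cytotoxicity counter screen: CellTiter-Glo luminescence (30 min, room temperature) measured in the SBE-bla HEK 293T reporter wells after 5 hr compound treatment at 37 C and the 2 hr substrate step.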
Assay [11] in a line: qHTS assay to identify small molecule agonists of the TGF-beta/Smad signaling pathway (AID 1346859; active = well fitted activation curve with a large enough effect in the signal ratio in the repeat runs, not every such curve was filed as active; the % refers to the signal ratio; also: series mostly up to about 77 µM). The gist of the method: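 SBE-bla HEK293T cells plated overnight, then compound exposure for 5 h at 37 C. Beta-lactamase reporter read with LiveBLAzer B/G FRET substrate after 2 h at room temperature, fluorescence at 405 nm excitation, 460/530 nm emission.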
Assay [12] concerns the target Thyrotropin-releasing hormone receptor (Homo sapiens) (UniProt P34981). Kind of assay: qHTS assay to identify small molecule antagonists of the thyrotropin-releasing hormone receptor (TRHR) signaling pathway (AID 1346877; active = well fitted inhibition curve with a large enough effect in the repeat runs, not every such curve was filed as active; also: series mostly up to about 51 µM). Summed up: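 Human TRHR in HEK293 cells; inhibition of the intracellular calcium rise triggered by 1 nM TRH was followed by fluorescence over 3 min. Compounds were run at 15 concentrations, three replicates each.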

The target is the same in assay [13]. Kind of assay: qHTS assay to identify small molecule agonists of the thyrotropin-releasing hormone receptor (TRHR) signaling pathway (AID 1346891; calls by dose curve; also: series mostly up to about 58 µM). The gist of the method: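 HEK293 cells expressing TRHR plated 18 h at 37 C/5% CO2, calcium dye-loaded 2 h at 37 C, then compound added (agonist mode); kinetic calcium fluorescence read 3 min at 1 s intervals; 15 concentrations in triplicate.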

Assay [14] can be described thus: Human pregnane X receptor (PXR) small molecule agonists, qHTS cell viability counter screen (AID 1346977). Also: nearly all actives have a fitted effect of over 50% in size. Also: potency is read from the fitted curve at half-maximal effect. Summed up:
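PXR-Luc HepG2 cells (2,000/well, 5% charcoal-stripped FBS) preincubated 5 hr, then exposed to compounds 24 hr at 37 C. Viability read in the same wells by CellTiter-Fluor fluorescence, reagent added at 23 hr, 1 hr incubation.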

Assay [15] deals with Progesterone receptor (Homo sapiens) (UniProt P06401). Description: qHTS assay to identify small molecule agonists of the progesterone receptor (PR) signaling pathway (AID 1346784; calls by dose curve; also: nearly all actives have a fitted effect of over 30% in size). The gist of the method:
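PR-UAS-bla HEK 293T cells (beta-lactamase reporter under UAS) in 2% charcoal-stripped FBS, dosed with 23 nL compound after 6 hr, incubated 16hr at 37C. LiveBLAzer B/G FRET substrate added, fluorescence read after 2 hours.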

Assay [16] can be described thus: qHTS assay to identify small molecule antagonists of the progesterone receptor (PR) signaling pathway - cell viability counter screen (AID 1346798). Also: series mostly up to about 92 µM; nearly all actives have a fitted effect of over 50% in size. The gist of the method:
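PR-UAS-bla HEK293T cells, 3,000/well in 2% charcoal-stripped FBS medium, dosed with compounds plus R5020 agonist and incubated 16 h at 37C. Viability then measured in the same wells by CellTiter-Glo luminescence after 30 min at RT.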

The nature of assay [17]: qHTS assay to identify small molecule agonists of the progesterone receptor (PR) signaling pathway - cell viability counter screen (AID 1346799; calls by dose curve; also: nearly all actives have a fitted effect of over 45% in size). The gist of the method: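 Counter screen in the PR-UAS-bla HEK293T wells (2% charcoal-stripped FBS, 16 h compound exposure at 37 C) after the bla read. CellTiter-Glo added, 30 min at room temperature, luminescence read as cell viability.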

Assay [18] has as its target Androgen receptor (Homo sapiens) (UniProt P10275). Description: qHTS assay to identify small molecule agonists of the androgen receptor (AR) signaling pathway in the presence of an antagonist (AID 1259381; calls by dose curve; also: nearly all actives have a fitted effect of over 15% in size). The gist of the method: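 AR antagonist background: nilutamide 3.0uM final. Cell line: MDA-kb2, MMTV-driven luciferase, responsive to both AR and GR. Exposure 16hr, 37C, no CO2; ONE-Glo luminescence.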

Assay [19] concerns the target Estrogen receptor (Homo sapiens) (UniProt P03372). Description: qHTS assay to identify small molecule agonists of the estrogen receptor alpha (ER-alpha) signaling pathway in the presence of an antagonist (AID 1259383; calls by dose curve; also: top concentration of the series differs between compounds; nearly all actives have a fitted effect of over 15% in size). Summed up:
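ER-alpha agonism measured under antagonist challenge: 10.0nM ICI-182,780 (final) plus compound, 15 concentrations, 22hr, VM7Luc4E2 ERE-luciferase cells. Read by luminescence.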

Assay [20] deals with Thyrotropin receptor (Homo sapiens) (UniProt P16473). Description: qHTS assay to identify small molecule antagonists of the thyroid stimulating hormone receptor (TSHR) signaling pathway (AID 1259385; calls by dose curve; also: nearly all actives have a fitted effect of over 20% in size). Summed up:
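TSHR-HEK293 cells (800/well) plated 18 h, then compounds with Ro20-1724 and TSH at 1.5 ng/mL final, 30 min at room temperature. cAMP quantified by HTRF (cAMP-d2/anti-cAMP-cryptate, 1 h); 15 concentrations in triplicate.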

Sequence of Thyrotropin receptor (Homo sapiens) (P16473 whole entry, looked up): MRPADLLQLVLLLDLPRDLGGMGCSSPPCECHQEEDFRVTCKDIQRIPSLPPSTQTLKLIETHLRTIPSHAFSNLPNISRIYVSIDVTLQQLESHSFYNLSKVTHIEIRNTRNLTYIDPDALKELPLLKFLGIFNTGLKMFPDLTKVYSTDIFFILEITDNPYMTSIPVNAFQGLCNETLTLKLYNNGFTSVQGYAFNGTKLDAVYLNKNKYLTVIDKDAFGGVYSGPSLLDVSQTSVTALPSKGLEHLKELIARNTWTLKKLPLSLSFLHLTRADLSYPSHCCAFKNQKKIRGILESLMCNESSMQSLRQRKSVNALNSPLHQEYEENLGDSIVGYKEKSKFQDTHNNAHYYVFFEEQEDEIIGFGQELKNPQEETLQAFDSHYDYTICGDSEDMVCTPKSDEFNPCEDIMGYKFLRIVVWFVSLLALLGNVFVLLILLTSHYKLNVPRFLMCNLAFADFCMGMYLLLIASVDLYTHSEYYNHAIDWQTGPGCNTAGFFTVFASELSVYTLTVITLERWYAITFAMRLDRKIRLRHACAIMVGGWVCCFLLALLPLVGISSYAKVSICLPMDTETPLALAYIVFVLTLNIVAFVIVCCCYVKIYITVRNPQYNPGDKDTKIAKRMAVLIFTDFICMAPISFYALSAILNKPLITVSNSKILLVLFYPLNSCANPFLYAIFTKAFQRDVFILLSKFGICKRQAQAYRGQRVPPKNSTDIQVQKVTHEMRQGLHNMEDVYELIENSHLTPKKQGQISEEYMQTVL
Sequence of Estrogen receptor beta (Homo sapiens) (Q92731 whole entry, looked up): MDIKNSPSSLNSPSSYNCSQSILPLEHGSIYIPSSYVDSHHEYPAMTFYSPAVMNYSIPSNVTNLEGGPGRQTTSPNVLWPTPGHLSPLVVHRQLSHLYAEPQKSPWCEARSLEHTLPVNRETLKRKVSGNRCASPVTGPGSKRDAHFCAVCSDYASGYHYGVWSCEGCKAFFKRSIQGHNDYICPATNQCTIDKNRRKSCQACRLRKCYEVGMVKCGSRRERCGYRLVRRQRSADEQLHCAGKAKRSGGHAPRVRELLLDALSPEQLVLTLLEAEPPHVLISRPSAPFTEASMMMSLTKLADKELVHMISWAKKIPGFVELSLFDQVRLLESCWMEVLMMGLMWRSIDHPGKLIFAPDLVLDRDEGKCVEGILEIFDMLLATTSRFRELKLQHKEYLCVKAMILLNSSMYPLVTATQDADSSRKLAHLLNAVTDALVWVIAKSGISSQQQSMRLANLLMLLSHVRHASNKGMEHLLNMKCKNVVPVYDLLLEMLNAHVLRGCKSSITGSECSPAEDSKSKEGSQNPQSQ
Sequence of Progesterone receptor (Homo sapiens) (P06401 whole entry, looked up): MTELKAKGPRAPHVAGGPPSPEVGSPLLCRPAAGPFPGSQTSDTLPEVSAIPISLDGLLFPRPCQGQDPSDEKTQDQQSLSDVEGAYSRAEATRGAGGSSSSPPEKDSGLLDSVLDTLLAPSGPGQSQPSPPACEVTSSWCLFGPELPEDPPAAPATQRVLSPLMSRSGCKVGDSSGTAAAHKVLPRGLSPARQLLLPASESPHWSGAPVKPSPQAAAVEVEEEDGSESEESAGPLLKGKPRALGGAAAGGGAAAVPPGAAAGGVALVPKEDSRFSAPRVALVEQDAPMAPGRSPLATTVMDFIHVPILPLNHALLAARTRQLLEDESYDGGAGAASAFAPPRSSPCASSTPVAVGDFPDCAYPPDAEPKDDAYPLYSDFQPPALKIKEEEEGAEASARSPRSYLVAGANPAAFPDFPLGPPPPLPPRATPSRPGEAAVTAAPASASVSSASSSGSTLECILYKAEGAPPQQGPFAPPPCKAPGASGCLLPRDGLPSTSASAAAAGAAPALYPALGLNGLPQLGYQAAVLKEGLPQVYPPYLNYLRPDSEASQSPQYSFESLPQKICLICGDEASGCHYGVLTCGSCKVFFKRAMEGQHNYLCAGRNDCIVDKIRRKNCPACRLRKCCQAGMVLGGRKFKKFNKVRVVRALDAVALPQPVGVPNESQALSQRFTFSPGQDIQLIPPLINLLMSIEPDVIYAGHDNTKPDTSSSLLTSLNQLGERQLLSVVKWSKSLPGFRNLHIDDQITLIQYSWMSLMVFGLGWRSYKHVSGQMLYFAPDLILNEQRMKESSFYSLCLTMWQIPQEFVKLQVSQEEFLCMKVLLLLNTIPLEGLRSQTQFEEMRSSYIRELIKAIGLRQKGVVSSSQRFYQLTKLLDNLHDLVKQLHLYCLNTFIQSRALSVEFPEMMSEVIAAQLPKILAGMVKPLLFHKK
Sequence of Thyrotropin-releasing hormone receptor (Homo sapiens) (P34981 whole entry, looked up): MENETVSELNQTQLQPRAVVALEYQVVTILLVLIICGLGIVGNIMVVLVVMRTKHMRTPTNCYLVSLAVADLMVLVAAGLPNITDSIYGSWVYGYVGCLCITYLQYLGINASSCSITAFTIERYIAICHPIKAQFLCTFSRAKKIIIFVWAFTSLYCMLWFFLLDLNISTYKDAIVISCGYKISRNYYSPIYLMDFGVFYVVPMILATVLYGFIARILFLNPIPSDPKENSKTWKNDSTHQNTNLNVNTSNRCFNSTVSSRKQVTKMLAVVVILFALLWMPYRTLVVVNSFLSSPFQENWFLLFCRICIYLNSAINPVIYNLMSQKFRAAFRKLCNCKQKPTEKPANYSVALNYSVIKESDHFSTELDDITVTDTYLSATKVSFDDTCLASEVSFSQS
Sequence of Estrogen receptor (Homo sapiens) (P03372 whole entry, looked up): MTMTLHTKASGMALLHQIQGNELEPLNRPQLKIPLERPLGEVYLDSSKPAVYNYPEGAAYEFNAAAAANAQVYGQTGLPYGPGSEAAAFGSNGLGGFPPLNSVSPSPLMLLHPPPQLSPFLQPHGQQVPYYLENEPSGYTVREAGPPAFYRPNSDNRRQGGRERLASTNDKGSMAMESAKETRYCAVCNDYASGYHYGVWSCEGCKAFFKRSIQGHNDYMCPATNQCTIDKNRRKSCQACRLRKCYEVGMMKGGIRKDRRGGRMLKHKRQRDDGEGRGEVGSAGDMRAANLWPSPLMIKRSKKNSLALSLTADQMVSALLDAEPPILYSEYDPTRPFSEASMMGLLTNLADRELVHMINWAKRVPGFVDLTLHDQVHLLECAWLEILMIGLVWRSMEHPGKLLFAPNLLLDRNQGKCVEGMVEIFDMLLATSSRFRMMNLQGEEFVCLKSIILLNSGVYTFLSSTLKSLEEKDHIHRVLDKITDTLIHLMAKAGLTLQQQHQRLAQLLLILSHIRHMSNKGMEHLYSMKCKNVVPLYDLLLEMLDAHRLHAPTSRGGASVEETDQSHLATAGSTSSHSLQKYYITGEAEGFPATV
Sequence of Androgen receptor (Homo sapiens) (P10275 whole entry, looked up): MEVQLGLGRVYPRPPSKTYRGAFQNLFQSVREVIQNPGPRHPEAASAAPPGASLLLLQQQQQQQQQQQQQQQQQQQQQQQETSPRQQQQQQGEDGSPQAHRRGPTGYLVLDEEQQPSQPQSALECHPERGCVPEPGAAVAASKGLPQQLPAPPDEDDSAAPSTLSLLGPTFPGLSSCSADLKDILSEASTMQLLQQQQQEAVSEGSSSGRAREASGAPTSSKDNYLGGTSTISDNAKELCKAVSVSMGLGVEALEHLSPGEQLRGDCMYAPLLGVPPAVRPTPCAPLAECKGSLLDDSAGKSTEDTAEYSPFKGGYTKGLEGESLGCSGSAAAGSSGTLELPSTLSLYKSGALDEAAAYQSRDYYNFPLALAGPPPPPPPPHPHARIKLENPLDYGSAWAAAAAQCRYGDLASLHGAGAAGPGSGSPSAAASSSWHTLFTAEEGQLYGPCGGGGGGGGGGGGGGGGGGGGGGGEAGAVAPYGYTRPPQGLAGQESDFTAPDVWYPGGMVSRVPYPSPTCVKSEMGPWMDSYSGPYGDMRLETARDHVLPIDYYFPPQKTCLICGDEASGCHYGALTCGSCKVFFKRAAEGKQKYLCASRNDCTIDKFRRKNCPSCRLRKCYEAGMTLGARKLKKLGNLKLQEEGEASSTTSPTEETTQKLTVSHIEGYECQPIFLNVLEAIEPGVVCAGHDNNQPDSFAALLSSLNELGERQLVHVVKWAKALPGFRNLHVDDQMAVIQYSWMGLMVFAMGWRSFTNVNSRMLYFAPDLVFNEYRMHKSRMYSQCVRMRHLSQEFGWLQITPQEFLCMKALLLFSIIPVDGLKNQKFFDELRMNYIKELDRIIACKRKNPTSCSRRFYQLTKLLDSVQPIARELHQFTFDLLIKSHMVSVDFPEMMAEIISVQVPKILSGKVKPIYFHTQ

Turning to `COc1cccc2c1C(=O)c1c(O)c3c(c(O)c1C2=O)C[C@@](O)(C(=O)CO)C[C@@H]3O[C@H]1C[C@H](N)[C@H](O)[C@H](C)O1`, the Potency entry in assay [1], in assay [5], in assay [9], in [10], in [12] and in assay [13] was “inactive” in each case. In addition, the Potency in [2] is 1.93 µM (active) and 11.9 µM (active); in assay [3], 15.3 µM (active) and 11.9 µM (active); in [4], “inactive and 473 nM (active)”; in assay [7], 24.3 µM (active) and 29.8 µM (active); in assay [8] it was 2.73 µM (active) and 9.44 µM (active); in assay [14] it was 1.72 µM (active) and 6.68 µM (active). Also, the result in assay [6] and in [11] was inactive.

For `CCC(C)c1ccccc1O` (configuration not stated), the Potency entry in assay [1], in assay [2], in [3], in [4], in [5] and in [7] was “inactive” each time. Besides, the Potency entry in assay [15], in [8], in [16], in [17], in [9] and in assay [10] was “inactive” each time. For the same molecule, the Potency entry in [12], in [13] and in [14] was “inactive” in each case. For the same molecule, the molecule was called inactive in assay [6] and in assay [11].

With `CC1=CCC(C(C)(C)O)CC1` (configuration not stated), the Potency entry in assay [3], in assay [4], in [5], in [19], in assay [20] and in [7] was “inactive” throughout. In addition, the Potency result in assay [15], in assay [8], in assay [16], in assay [9], in assay [10] and in [12] was “inactive” each time. Besides, the Potency entry in assay [13] and in [14] was “inactive” throughout. For the same molecule, the outcome in assay [18], in assay [6] and in assay [11] was inactive.

Consider `C[Si](C)(C)O[Si](C)(C)C`, for which the Potency entry in [1], in assay [2], in assay [3], in assay [4], in assay [5] and in assay [7] was “inactive” throughout. The Potency entry in assay [15], in [8], in [16], in assay [9], in [10] and in assay [12] was “inactive” throughout. Moreover, the Potency entry in assay [13] and in assay [14] was “inactive” in each case. Also, the result in assay [6] and in assay [11] was inactive.

Consider `Cc1c(OCC(F)(F)F)ccnc1CS(=O)c1nc2ccccc2[nH]1` (configuration not stated), for which the Potency entry in assay [1], in assay [3], in assay [4], in [5], in assay [20] and in assay [15] was “inactive” each time. Moreover, the Potency result in [9], in assay [10], in [12], in assay [13] and in assay [14] was “inactive” in each case. Also, the molecule was classed as inactive in assay [6] and in [11].

Regarding `CCCCOCCOCCO`, the Potency result in assay [1], in assay [2], in [3], in [4], in assay [5] and in assay [7] was “inactive” in each case. The Potency entry in assay [15], in assay [8], in [16], in [17], in [9] and in assay [10] was “inactive” each time. Also, the Potency result in [14] was “inactive”. Besides, the call in [6] and in assay [11] was inactive.
